# Laboratory results taken from the supplement of paper PMC12645437, “Orthogonal IMiD-Degron Pairs Induce Selective Protein Degradation in Cells” (ACS Chemical Biology, 2025).
# Whole data set: some 8,300 sequences, median “log2 fold change of degron read counts, EGFP-low vs EGFP+ sorted cells (limma voom), compound-induced degradation” near -1.1, cut for the highest 2% near 3.2. The sample holds the highest values, similar sequences and a random draw of the others, so the mix is not that of the screen.
# T1: CRBN, Q96SW2
# T1 chain: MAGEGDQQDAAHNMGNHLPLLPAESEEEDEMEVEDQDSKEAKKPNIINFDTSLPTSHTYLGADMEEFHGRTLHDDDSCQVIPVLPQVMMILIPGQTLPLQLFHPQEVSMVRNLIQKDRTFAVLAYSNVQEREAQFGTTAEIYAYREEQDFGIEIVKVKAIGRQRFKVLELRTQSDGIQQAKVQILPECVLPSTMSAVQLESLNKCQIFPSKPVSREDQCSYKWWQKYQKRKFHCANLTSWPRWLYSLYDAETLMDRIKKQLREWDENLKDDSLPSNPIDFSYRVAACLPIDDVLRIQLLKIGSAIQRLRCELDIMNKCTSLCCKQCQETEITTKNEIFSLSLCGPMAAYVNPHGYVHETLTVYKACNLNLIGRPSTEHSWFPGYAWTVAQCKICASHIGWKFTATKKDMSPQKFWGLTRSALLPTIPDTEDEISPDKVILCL
# Biological target: T1, CRBN, Q96SW2
# Experiment: log2 fold change of degron read counts, EGFP-low vs EGFP+ sorted cells (limma voom), compound-induced degradation; higher = more compound-induced degradation of the degron-EGFP fusion; degrons are variants of IKZF1/3 zinc finger 2; compound dose not given here
# Settings: Jurkat, 18 h
# [1] = compound: compound 19 (5-tert-butyl-thalidomide)
# [2] = compound: compound 22 (5-morpholino-thalidomide)
# [3] = compound: compound 33 (diphenyl IMiD analogue)
# 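Further: pooled lentiviral library of zinc finger degron-EGFP fusions in mCherry-positive Jurkat cells, FACS-sorted after compound exposure, with degron abundance counted by next-generation sequencing.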
Sequence,log2 fold change of degron read counts [1],log2 fold change of degron read counts [2],log2 fold change of degron read counts [3],log2 fold change of degron read counts (compound: thalidomide)
"FSCDVCGALFTQKGNLLRHIKL [46F_47S_49D_50V_52G_53A_54L_55F_67L_, Q9UKT9]",-1.17,-1.66,0.461,-2.2
"FECEQCGAGFTQKGNLLRHIKL [46F_47E_49E_50Q_52G_53A_54G_55F_67L_, Q9UKT9]",-1.66,-2.94,-1.37,-1.37
"FRCSVCGHNFTQKGNLLRHIKL [46F_47R_49S_50V_52G_53H_54N_55F_67L_, Q9UKT9]",-2.2,-2.6,-2.8,-2.89
"FICEICGHSFTQKGNLLRHIKL [46F_47I_49E_50I_52G_53H_54S_55F_67L_, Q9UKT9]",-3.27,-2.78,-2.2,-2.17
"FCCDICGAEFTQKGNLLRHIKL [46F_47C_49D_50I_52G_53A_54E_55F_67L_, Q9UKT9]",0.189,-0.292,-0.603,-0.702
"FTCNQCGHTFTQKGNLLRHIKL [46F_47T_49N_50Q_52G_53H_54T_55F_67L_, Q9UKT9]",-3.38,-3.31,-3.66,-2.92
"FMCDVCGAIFTQKGNLLRHIKL [46F_47M_49D_50V_52G_53A_54I_55F_67L_, Q9UKT9]",-2.28,-2.09,0.171,-1.7
"FYCNICGARFTQKGNLLRHIKL [46F_47Y_49N_50I_52G_53A_54R_55F_67L_, Q9UKT9]",1.83,2.47,-0.345,-0.644
"FLCNICGARFTQKGNLLRHIKL [46F_47L_49N_50I_52G_53A_54R_55F_67L_, Q9UKT9]",-1.1,-1.89,-0.701,0.842
"FWCNICGARFTQKGNLLRHIKL [46F_47W_49N_50I_52G_53A_54R_55F_67L_, Q9UKT9]",2.19,3.34,0.85,0.523
"FQCNICGARFTQKGNLLRHIKL [46F_47Q_49N_50I_52G_53A_54R_55F_67L_, Q9UKT9]",-0.916,0.973,0.399,3.26
"FNCNICGARFTQKGNLLRHIKL [46F_47N_49N_50I_52G_53A_54R_55F_67L_, Q9UKT9]",1.28,0.255,-1.05,-0.266
"FTCNICGARFTQKGNLLRHIKL [46F_47T_49N_50I_52G_53A_54R_55F_67L_, Q9UKT9]",0.313,1.57,0.916,2.41
"LHCPICGFWCTQKGNLLRHIKL [46L_47H_49P_50I_52G_53F_54W_55C_67L_, Q9UKT9]",1.34,1.54,2.54,1.59
"FQCPICGHNFTQKGNLLRHIKL [46F_47Q_49P_50I_52G_53H_54N_55F_67L_, Q9UKT9]",-2.9,-1.92,-1.21,0.375
"LACPICGFTCTQKGNLLRHIKL [46L_47A_49P_50I_52G_53F_54T_55C_67L_, Q9UKT9]",3.68,3.23,2.51,2.61
"LTCPICGFTCTQKGNLLRHIKL [46L_47T_49P_50I_52G_53F_54T_55C_67L_, Q9UKT9]",1.57,3.31,2.65,3.44
"LVCPICGFTCTQKGNLLRHIKL [46L_47V_49P_50I_52G_53F_54T_55C_67L_, Q9UKT9]",1.27,2.61,2.22,3.21
"LHCPICGFTCTQKGNLLRHIKL [46L_47H_49P_50I_52G_53F_54T_55C_67L_, Q9UKT9]",2.75,2.97,2.8,2.34
"LMCPICGFTCTQKGNLLRHIKL [46L_47M_49P_50I_52G_53F_54T_55C_67L_, Q9UKT9]",-0.0285,1.97,2.76,2.79
"LQCPICGFTCTQKGNLLRHIKL [46L_47Q_49P_50I_52G_53F_54T_55C_67L_, Q9UKT9]",1.75,2.59,2.54,3.66
"LLCPICGFTCTQKGNLLRHIKL [46L_47L_49P_50I_52G_53F_54T_55C_67L_, Q9UKT9]",0.147,0.286,1.38,2.64
"LICPICGFTCTQKGNLLRHIKL [46L_47I_49P_50I_52G_53F_54T_55C_67L_, Q9UKT9]",0.369,2.36,2.13,2.81
"LSCPICGFTCTQKGNLLRHIKL [46L_47S_49P_50I_52G_53F_54T_55C_67L_, Q9UKT9]",3.13,2.83,2.48,2.59
"LRCPICGFTCTQKGNLLRHIKL [46L_47R_49P_50I_52G_53F_54T_55C_67L_, Q9UKT9]",0.326,0.593,1.93,2.23
"LFCPICGFTCTQKGNLLRHIKL [46L_47F_49P_50I_52G_53F_54T_55C_67L_, Q9UKT9]",3.39,3.54,2.49,2.69
"LKCPICGFTCTQKGNLLRHIKL [46L_47K_49P_50I_52G_53F_54T_55C_67L_, Q9UKT9]",-0.865,-1.65,-1.59,0.662
"FICNQCGHNFTQKGNLLRHIKL [46F_47I_49N_50Q_52G_53H_54N_55F_67L_, Q9UKT9]",-2.7,-3.24,-2.97,-2.3
